From PubChem BioAssay
Calls of active or inactive are those of the source. Unless noted, no stated cut-off is given here; in the data, active means inhibition above about 80%; inactive means the rest.

Experiments:
[1] = LFS_MB_P medulloblastoma growth inhibition, cell-based, chromothripsis tumors, cisplatin or BGB combos (AID 1671449); settings: LFS_MB_P medulloblastoma cells;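 further: cells exposed for 96 hours; 0% = vehicle DMSO and 100% = killing by high DMSO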
[2] = HDN33 neuroblastoma growth inhibition, cell-based, chromothripsis tumors, cisplatin or BGB combos (AID 1671450); settings: HDN33 neuroblastoma cells, stronger effect = higher value;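 further: cells exposed to compound for four days; 0% = vehicle DMSO and 100% = cell killing by high DMSO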
[3] = ICB984 medulloblastoma cell growth inhibition, synergistic combos for chromothripsis tumors, cisplatin or BGB combos (AID 1671451; call rule not given here;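 further: cells exposed for 96 hours before readout; 0% = vehicle DMSO and 100% = killing by high DMSO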); settings: ICB984 medulloblastoma cells, drug combinations, stronger effect = higher value
[4] = LFS_MB_1R medulloblastoma cell growth inhibition, synergistic combos for chromothripsis tumors, cisplatin or BGB combos (AID 1671452); settings: LFS_MB_1R medulloblastoma cells, stronger effect = higher value;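 further: cells exposed for 96 hours before readout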
[5] = HTB85 osteosarcoma cell growth inhibition, synergistic combos for chromothripsis tumors, BGB or cisplatin IC20 combos (AID 1671453); settings: HTB85 osteosarcoma cells, drug combinations, stronger effect = higher value;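 further: cells exposed for 96 hours before readout; 0% = vehicle DMSO and 100% = high DMSO killing control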
[6] = CRL2098 osteosarcoma cell growth inhibition, synergistic combos for chromothripsis tumors, BGB or cisplatin IC20 combos (AID 1671454); settings: CRL2098 osteosarcoma cells, drug combinations, stronger effect = higher value;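 further: cells exposed for 96 h before readout; 0% = vehicle DMSO and 100% = killing by high DMSO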
[7] = HD-MB03 medulloblastoma cell growth inhibition, synergistic combos for chromothripsis tumors, BGB or cisplatin IC20 combos (AID 1671455; in the data active means inhibition above about 83%;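 further: 0% = vehicle DMSO and 100% = high DMSO as cytotoxic control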); settings: HD-MB03 medulloblastoma cells, stronger effect = higher value
[8] = UWB1.289 ovarian carcinoma cell growth inhibition, synergistic combos for chromothripsis tumors, BGB or cisplatin combos (AID 1671456); settings: UWB1.289 ovarian carcinoma cells, stronger effect = higher value;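 further: cells exposed to compound for four days; 0% = vehicle DMSO and 100% = killing by high DMSO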
[9] = LFS_MB_2R medulloblastoma cell growth inhibition, synergistic combos for chromothripsis tumors, cisplatin combos (AID 1671457); settings: LFS_MB_2R medulloblastoma cells, stronger effect = higher value;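 further: cells exposed to compound for four days before readout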
[10] = MDA-MB-436 breast carcinoma cell growth inhibition, synergistic combos for chromothripsis tumors, BGB or cisplatin combos (AID 1671458; call rule not given here;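 further: cells exposed for 96 hours; 0% = vehicle DMSO and 100% = killing by high DMSO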); settings: MDA-MB-436 breast carcinoma growth inhibition, drug combinations, stronger effect = higher value
[11] = UWB1.289_BRCA1 ovarian cancer growth, cell-based, BGB or cisplatin combinations (AID 1671459); settings: UWB1.289 BRCA1 ovarian carcinoma, drug combinations, stronger effect = higher value
[12] = human astrocyte viability loss, single and combined drugs, cytotoxicity control for chromothriptic childhood tumor combination screen, cell-based, BGB or cisplatin IC20 combos (AID 1671460); settings: Human astrocytes, drug combinations, stronger effect = higher value;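 further: cells exposed to compounds for 96 hours before viability readout; 0% = vehicle and 100% = killing control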
[13] = growth inhibition of BT084 medulloblastoma cells, cell-based, ICGC_MB145, cisplatin and BGB IC40 combos (AID 1671461); settings: drug combinations, stronger effect = higher value;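 further: cells exposed to drugs for 96 hours; 0% = vehicle DMSO and 100% = high DMSO full killing control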
[14] = growth inhibition of RCMB18 medulloblastoma cells, cell-based, cisplatin and BGB IC40 combos (AID 1671462); settings: stronger effect = higher value;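 further: cells exposed to compound for four days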
[15] = growth inhibition of CRL1545 osteosarcoma cells, cell-based, cisplatin and BGB IC20 combos (AID 1671464); settings: stronger effect = higher value;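 further: cells exposed to compound for 96 hours before readout; 0% = vehicle DMSO and 100% = high DMSO killing control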
[16] = at 0.5 µM, stronger effect = higher value
[17] = measured here: combination with BGB IC20, at 0.005 µM
[18] = measured here: combination with BGB IC40, at 0.005 µM
[19] = measured here: combination with BGB IC40, at 0.05 µM
[20] = measured here: combination with cisplatin, at 0.5 µM, stronger effect = higher value
[21] = measured here: combination with cisplatin, at 5 µM, stronger effect = higher value
[22] = measured here: with BGB IC20 combination, at 0.5 µM
[23] = measured here: with cisplatin IC20 combination, at 0.5 µM
[24] = measured here: 5 uM single agent, at 5 µM
[25] = measured here: combination with cisplatin, at 0.5 µM
[26] = measured here: combination with cisplatin, at 5 µM
[27] = measured here: with BGB IC20, at 0.5 µM
[28] = measured here: with BGB IC20, at 5 µM
[29] = measured here: with cisplatin IC20, at 0.5 µM
[30] = measured here: with cisplatin IC20, at 5 µM
[31] = measured here: combination with BGB at IC20, at 0.5 µM
[32] = measured here: combination with cisplatin at IC20, at 0.5 µM
[33] = measured here: combo with BGB at IC20, at 0.5 µM
[34] = measured here: combo with cisplatin at IC20, at 0.5 µM
[35] = measured here: inhibition with BGB combination, at 0.05 µM
[36] = measured here: inhibition with cisplatin combination, at 0.05 µM
[37] = measured here: BGB combination, at 0.5 µM
[38] = measured here: BGB combination, at 5 µM
[39] = measured here: cisplatin combination, at 0.5 µM
[40] = measured here: cisplatin combination, at 5 µM
[41] = BGB combination, concentration series, at 5 µM
[42] = cisplatin combination, concentration series, at 5 µM
[43] = measured here: combo with BGB IC20, at 0.5 µM
[44] = measured here: combo with cisplatin IC20, at 0.5 µM
[45] = cisplatin combination, at 0.5 µM
[46] = measured here: BGB IC40 combination 0.05 uM, at 0.05 µM
[47] = measured here: BGB IC40 combination, at 0.05 µM

In the case of `O=C1C(=Cc2cccnc2)C(=O)c2ccccc21`, the inhibition [1, 16] was -18.2% (inactive), the inhibition [1, 17] was -17.1% and the inhibition [1, 18] was 67.5%. It also gave an inhibition [1, 19] of -27.5%, an inhibition [1, 20] of -45.6% and an inhibition [1, 21] of -16.1%. For the same compound, the inhibition ([2]; BGB combo, at 5 µM) was -24.2%, the inhibition ([2]; at 0.5 µM) was -0.8% (inactive) and the inhibition ([2]; cisplatin combo, at 5 µM) was -15.7%. The inhibition [2, 22] was -14.2%, the inhibition [2, 23] was 14.1% and the inhibition ([2]; single agent, at 5 µM) was -16.1%. It also gave an inhibition ([3]; BGB IC20 combo, at 0.005 µM) of 0.337%, an inhibition ([3]; BGB IC40 combo, at 0.005 µM) of -13.1% and an inhibition ([3]; BGB IC40 combo, at 0.05 µM) of -4.84%. For the same compound, the inhibition ([3]; at 0.5 µM) was -25.7% (inactive), the inhibition ([3]; cisplatin combo, at 0.05 µM) was -10.2% and the inhibition ([3]; cisplatin combo, at 0.5 µM) was -37.3%. The inhibition ([3]; cisplatin combo, at 5 µM) was -28.8%, the inhibition [3, 24] was -20.5% and the inhibition ([4]; at 0.5 µM) was -8.72% (inactive). For the same compound, the inhibition [4, 19] was -20.3%, the inhibition [4, 25] was -8.61% and the inhibition [4, 26] was -32.8%. The inhibition ([5]; at 0.5 µM) was -5.81% (inactive), the inhibition [5, 27] was 0.006% and the inhibition [5, 28] was -4.06%. It also gave an inhibition [5, 29] of -17.7%, an inhibition [5, 30] of 0.224% and an inhibition ([5]; single agent, at 5 µM) of 6.13%. The inhibition ([6]; at 0.5 µM) was -26.6% (inactive), the inhibition [6, 31] was -25.9% and the inhibition [6, 32] was -22.2%. For the same compound, the inhibition ([7]; at 0.5 µM) was -8.47% (inactive), the inhibition [7, 33] was -12% and the inhibition [7, 34] was -5.96%. The inhibition ([8]; at 0.5 µM) was 0.75% (inactive), the inhibition [8, 35] was 2.81% and the inhibition [8, 36] was -5.97%. For the same compound, the inhibition ([9]; at 0.5 µM) was -15.3% (inactive), the inhibition [9, 25] was -19.2% and the inhibition [9, 26] was -18.7%. For the same compound, the inhibition ([10]; at 0.5 µM) was -13.9% (inactive), the inhibition [10, 37] was -13.8% and the inhibition [10, 38] was -19.4%. For the same compound, the inhibition [10, 39] was -27.6%, the inhibition [10, 40] was -23.4% and the inhibition [11, 41] was -3.65%. The inhibition ([11]; at 0.5 µM) was -0.75% (inactive), the inhibition [11, 42] was 4.94% and the inhibition ([12]; at 0.5 µM) was 5.07% (inactive). For the same compound, the inhibition [12, 43] was -3.05%, the inhibition [12, 44] was 0.407% and the inhibition ([13]; at 0.5 µM) was -7.01% (inactive). The inhibition [13, 45] was -1.5%, the inhibition ([13]; cisplatin combination, at 5 µM) was -101% and the inhibition [13, 46] was -30.3%. For the same compound, the inhibition ([13]; single agent, at 5 µM) was 9.68%, the inhibition ([14]; at 0.5 µM) was -13.1% (inactive) and the inhibition ([14]; cisplatin combo, at 5 µM) was 4.14%. The inhibition [14, 47] was -19.1%, the inhibition [14, 25] was -37% and the inhibition ([14]; single agent, at 5 µM) was -5.07%. For the same compound, the inhibition ([15]; at 0.5 µM) was 3.87% (inactive), the inhibition [15, 22] was -10.3% and the inhibition [15, 23] was 9.52%. It also gave an inhibition ([15]; single agent, at 0.05 µM) of -45.6% and an inhibition ([15]; single agent, at 5 µM) of -28.3%.

For `N#Cc1ccc(OC2CCC(NC(=O)CCSc3nc4ccccc4c(=O)[nH]3)CC2)cc1` (stereo unspecified), the inhibition [1, 16] was -11.7% (inactive), the inhibition [1, 17] was -15.6% and the inhibition [1, 18] was -25.5%. The inhibition [1, 19] was -19.3%, the inhibition [1, 20] was -29.6% and the inhibition [1, 21] was -57.3%. For the same compound, the inhibition ([2]; BGB combo, at 5 µM) was 8.7%, the inhibition ([2]; at 0.5 µM) was 15.1% (inactive) and the inhibition ([2]; cisplatin combo, at 5 µM) was 37.4%. The inhibition [2, 22] was 12.5%, the inhibition [2, 23] was 15.6% and the inhibition ([2]; single agent, at 5 µM) was 35.9%. It also gave an inhibition ([3]; BGB IC20 combo, at 0.005 µM) of -4.21%, an inhibition ([3]; BGB IC40 combo, at 0.005 µM) of -8.75% and an inhibition ([3]; BGB IC40 combo, at 0.05 µM) of 7.9%. For the same compound, the inhibition ([3]; at 0.5 µM) was -30.9% (inactive), the inhibition ([3]; cisplatin combo, at 0.05 µM) was 4.58% and the inhibition ([3]; cisplatin combo, at 0.5 µM) was -24.9%. The inhibition ([3]; cisplatin combo, at 5 µM) was -26.6%, the inhibition [3, 24] was 2.34% and the inhibition ([4]; at 0.5 µM) was -15.5% (inactive). It also gave an inhibition [4, 19] of -12.5%, an inhibition [4, 25] of -1.66% and an inhibition [4, 26] of -48.1%. The inhibition ([5]; at 0.5 µM) was 8.65% (inactive), the inhibition [5, 27] was 1.42% and the inhibition [5, 28] was -9.23%. For the same compound, the inhibition [5, 29] was 9.73%, the inhibition [5, 30] was -13.4% and the inhibition ([5]; single agent, at 5 µM) was 12.3%. The inhibition ([6]; at 0.5 µM) was -13.9% (inactive), the inhibition [6, 31] was 25.6% and the inhibition [6, 32] was -58.5%. The inhibition ([7]; at 0.5 µM) was 5.55% (inactive), the inhibition [7, 33] was 2.46% and the inhibition [7, 34] was 7.46%. The inhibition ([8]; at 0.5 µM) was 13.3% (inactive), the inhibition [8, 35] was -10.8% and the inhibition [8, 36] was 9.73%. The inhibition ([9]; at 0.5 µM) was -13.3% (inactive), the inhibition [9, 25] was -14.4% and the inhibition [9, 26] was -3.9%. The inhibition ([10]; at 0.5 µM) was 3.61% (inactive), the inhibition [10, 37] was -7.72% and the inhibition [10, 38] was -9.87%. For the same compound, the inhibition [10, 39] was 1.31%, the inhibition [10, 40] was 0.512% and the inhibition [11, 41] was 24.2%. For the same compound, the inhibition ([11]; at 0.5 µM) was 9.54% (inactive), the inhibition [11, 42] was -12.4% and the inhibition ([12]; at 0.5 µM) was 37.4% (inactive). The inhibition [12, 43] was 26.2%, the inhibition [12, 44] was 40.6% and the inhibition ([13]; at 0.5 µM) was 0.647% (inactive). It also gave an inhibition [13, 45] of -17.2%, an inhibition ([13]; cisplatin combination, at 5 µM) of -3.13% and an inhibition [13, 46] of -41.1%. For the same compound, the inhibition ([13]; single agent, at 5 µM) was -16.5%, the inhibition ([14]; at 0.5 µM) was 7.33% (inactive) and the inhibition ([14]; cisplatin combo, at 5 µM) was -24.6%. For the same compound, the inhibition [14, 47] was -11.2%, the inhibition [14, 25] was 27.6% and the inhibition ([14]; single agent, at 5 µM) was -12.9%. For the same compound, the inhibition ([15]; at 0.5 µM) was -30% (inactive), the inhibition [15, 22] was -19.6% and the inhibition [15, 23] was -37.4%. For the same compound, the inhibition ([15]; single agent, at 0.05 µM) was 34.4% and the inhibition ([15]; single agent, at 5 µM) was 4.49%.
